Sampled rows, rich in hits. Any-hit rate of the full collection: about 3.5%.
mHTT-CaM PPI inh: mutant huntingtin-calmodulin interaction inhibitors – biochemical, AlphaScreen, primary screen | AlphaScreen His-mHTT/GST-CaM binding, luminescence | inhibition, % at 15 µM | hit rate 3.6% among 190,000;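 also: 0% = both proteins with DMSO and 100% = one protein alone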
Pf apPOL inh: Pf-apPOL inhibitors, biochemical, fluorescence; Plasmodium falciparum apicoplast DNA polymerase (apPOL); Recombinant Pf-apPOL, molecular beacon fluorescence, 1.5 h; inhibition, % at 10 µM; hit rate 0.25% among 210,000; AID 1794808, 2022
Active calls of the source: *; · = no result shown. Rule as the data show it: active = inhibition above about 50%; inactive = the rest.

SMILES	mHTT-CaM PPI inh	Pf apPOL inh
CN(C)CCNC(=O)CC12CC3CC(C1)CC(c1ccccc1)(C3)C2	64*	-2
Cc1cc(C)n(CCNS(C)(=O)=O)n1	-16	-8
CC(=O)n1c2ccccc2c2[nH]c3c(c21)CCCC3	16	2
COc1ccc(N2C=C(C#N)S(=O)(=O)c3cc(F)ccc32)c(OC)c1	-4	5
CN(c1cccc(F)c1)c1cc2c(c3c1ccn3C)C1CCC2O1 (centres undefined)	93*	-5
Cc1cc(=O)[nH]c(-c2ccccc2)n1	·	-2
O=C(O)c1cccc2c1NC(C(=O)O)C1CC=CC21 (centres undefined)	77*	4
COc1cc(C2N(c3ccc(Cl)cc3)C(=O)C3CCCN32)cc(OC)c1OC (centres undefined)	40	-6
CCOc1ccc(/C=C(\C#N)c2nc3ccc(C)cc3[nH]2)cc1	19	0
Cc1cccc(S(=O)(=O)N2CCCC(C)(C(=O)NCc3ccccc3)C2)c1 (centres undefined)	-1	-4
COc1ccccc1NC(NC(=O)C(C)C)C(Cl)(Cl)Cl (centres undefined)	-1	1
CCN(CC)C(=O)CC(c1ccc(OC)cc1)c1c(OC)cc(OC)c2c(-c3ccccc3)cc(=O)oc12 (centres undefined)	88*	9
O=C(c1ccc(F)c(F)c1)N1CCCN(c2cc(-c3ccc4c(c3)OCO4)[nH]n2)CC1	18	-8
Cc1cccc(C(=O)N/C(=C/c2ccc3c(c2)OCO3)C(=O)O)c1	8	-4
O=[N+]([O-])c1cccc(-c2csc(=Nc3ccccc3)n2-c2ccccc2)c1	·	-10
Clc1ccc(OC2=C(c3ccccc3)N3CCN=C3S2)cc1	60*	0
O=C(CN1CCc2ccccc2C1C(=O)N1CCCCC1)NCc1ccc(Cl)cc1 (centres undefined)	18	0
O=C(Nc1cccc(C(F)(F)F)c1)C1CC(c2ccccc2F)=NO1 (centres undefined)	-36	2
CN1CCn2cc(S(=O)(=O)Nc3cccc(Cl)c3)cc2C1=O	-10	0
Cc1ccccc1NS(=O)(=O)c1ccc(-c2ccccc2)cc1	80*	-14
O=C(Nc1ccc(F)c(F)c1)C(NS(=O)(=O)c1cccs1)c1ccccc1 (centres undefined)	-2	-1
Cc1cc(C)n(CC2CCN(C(=O)CN3C(=O)CCC3=O)CC2)n1	-10	-6
CC(C)(C)Oc1ccc(C(=O)N(Cc2ccc(F)cc2)C2CCOC(C)(C)C2)cc1 (centres undefined)	56*	1
Cc1ccc(C)c(-c2csc(=Nc3ccccc3)n2CCCO)c1	100*	-3
Cc1nc(C)c(-c2nnc(NC(=O)C3=COCCO3)o2)s1	10	-2
SMILES	mHTT-CaM PPI inh	Pf apPOL inh
C=CCN(c1ccccc1)S(=O)(=O)c1ccc2[nH]cc(C(=O)NCCCC)c(=O)c2c1	32	-5
Clc1ccc(-c2csc(=Nc3ccccc3)n2CCCN2CCOCC2)cc1	98*	-6
O=C(CSc1ncccn1)Nc1ccc(Br)cc1C(F)(F)F	-7	-6
CCOc1ccc(N2C(=O)CC(N3CCN(c4ccc(F)cc4)CC3)C2=O)cc1 (centres undefined)	-6	-3
COc1ccccc1CC(=O)N1CCN(C2=CC3=NCC(C)N3C=N2)CC1 (centres undefined)	15	-4
O=C1c2cccc(Cl)c2C(=O)c2c1cccc2N1CCOCC1	88*	10
COC(=O)C1CN(CCc2ccccc2)CCS(=O)(=O)N1Cc1ccc(Cl)cc1 (centres undefined)	71*	-4
CC(C)C[C@@H](CO)N(Cc1ccccc1)S(=O)(=O)N(Cc1ccccc1)[C@@H](CO)CC(C)C	100*	-3
Cn1cccc1CN(C(=O)CSCc1ccccc1)C1CC1	0	-8
COc1ccc(-c2cc3ccc(OC(=O)C(C)C)cc3oc2=O)c(OC)c1	78*	-1
N=C1NC(=O)/C(=C/c2cc(Br)cc(Cl)c2O)S1	9	-3
CCCCNC(=O)c1c[nH]c2ccc(S(=O)(=O)N3CCc4ccccc4C3)cc2c1=O	1	0
CCCCN(C)C(=O)c1noc2c1CCc1ccc(OC)cc1-2	-4	-5
O=C(CCn1nnc2ccccc2c1=O)N1CCN(c2ccccc2O)CC1	0	-2
COc1ccc(Nc2nc(-c3sc(C)nc3C)cs2)cc1	52*	-4
COCCN=C1Nc2ccccc2NC12CCCN(C(=O)Nc1ccc(C)cc1C)C2 (centres undefined)	100*	-9

Bioassay records as filed in PubChem.
